Common to all, as to set-up: scale not given: direction of the effect not stated beside the values
Experiment [1] has as its target Protein translocase subunit SecA (Escherichia coli (strain K12)) (UniProt P10408). Kind of experiment: Assay to Identify E. coli SecA ATPase Inhibitors. Type of experiment: functional. The note with it: 30 µM.
Experiment [2] addresses T1, Ubiquitin-activating enzyme e1, putative (Leishmania donovani (strain BPK282A1)) (UniProt E9BSI1).
T1 sequence (whole entry): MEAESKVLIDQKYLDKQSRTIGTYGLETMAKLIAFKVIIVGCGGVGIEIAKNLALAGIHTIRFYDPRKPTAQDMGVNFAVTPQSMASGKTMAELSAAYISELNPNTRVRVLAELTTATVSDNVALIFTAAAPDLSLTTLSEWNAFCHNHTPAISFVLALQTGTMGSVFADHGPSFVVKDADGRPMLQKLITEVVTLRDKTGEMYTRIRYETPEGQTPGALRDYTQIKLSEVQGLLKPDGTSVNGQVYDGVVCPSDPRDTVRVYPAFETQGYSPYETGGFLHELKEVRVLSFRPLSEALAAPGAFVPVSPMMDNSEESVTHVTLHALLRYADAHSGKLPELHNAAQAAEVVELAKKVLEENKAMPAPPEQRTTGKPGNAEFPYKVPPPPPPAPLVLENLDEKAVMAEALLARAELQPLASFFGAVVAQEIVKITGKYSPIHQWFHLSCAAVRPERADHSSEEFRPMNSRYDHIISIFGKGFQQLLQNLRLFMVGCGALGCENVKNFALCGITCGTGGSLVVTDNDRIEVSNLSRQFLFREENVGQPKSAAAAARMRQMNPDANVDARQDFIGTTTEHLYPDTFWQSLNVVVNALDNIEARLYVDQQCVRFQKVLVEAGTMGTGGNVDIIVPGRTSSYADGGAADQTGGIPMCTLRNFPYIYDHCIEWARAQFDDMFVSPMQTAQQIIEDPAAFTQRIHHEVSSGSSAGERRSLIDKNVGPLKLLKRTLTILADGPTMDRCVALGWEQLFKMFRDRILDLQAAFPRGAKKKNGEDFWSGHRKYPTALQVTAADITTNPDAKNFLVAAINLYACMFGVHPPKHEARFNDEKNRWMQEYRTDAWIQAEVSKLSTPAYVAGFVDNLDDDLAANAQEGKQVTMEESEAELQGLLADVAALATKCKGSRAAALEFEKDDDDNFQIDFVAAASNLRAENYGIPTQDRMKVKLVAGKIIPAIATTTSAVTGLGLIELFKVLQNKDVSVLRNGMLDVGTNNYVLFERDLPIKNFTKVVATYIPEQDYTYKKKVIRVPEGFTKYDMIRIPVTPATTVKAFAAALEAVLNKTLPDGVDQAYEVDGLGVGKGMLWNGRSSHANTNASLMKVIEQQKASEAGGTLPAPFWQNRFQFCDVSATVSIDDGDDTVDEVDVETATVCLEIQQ
Kind of experiment: Leishmania donovani Ubiquitin Activating Enzyme (LdE1). Type of experiment: functional. The note with it: 30 µM.

In experiment [3] the target is Sialic acid-binding Ig-like lectin 9 (Homo sapiens) (UniProt Q9Y336). Kind of experiment: Hs-Siglec9 ALPHAscreen SOP 20170721. The settings on record: 10 µM. (In Alpha technology, singlet oxygen from a donor bead excites a nearby acceptor bead.)
Sialic acid-binding Ig-like lectin 9 (Homo sapiens), sequence (Q9Y336 whole entry): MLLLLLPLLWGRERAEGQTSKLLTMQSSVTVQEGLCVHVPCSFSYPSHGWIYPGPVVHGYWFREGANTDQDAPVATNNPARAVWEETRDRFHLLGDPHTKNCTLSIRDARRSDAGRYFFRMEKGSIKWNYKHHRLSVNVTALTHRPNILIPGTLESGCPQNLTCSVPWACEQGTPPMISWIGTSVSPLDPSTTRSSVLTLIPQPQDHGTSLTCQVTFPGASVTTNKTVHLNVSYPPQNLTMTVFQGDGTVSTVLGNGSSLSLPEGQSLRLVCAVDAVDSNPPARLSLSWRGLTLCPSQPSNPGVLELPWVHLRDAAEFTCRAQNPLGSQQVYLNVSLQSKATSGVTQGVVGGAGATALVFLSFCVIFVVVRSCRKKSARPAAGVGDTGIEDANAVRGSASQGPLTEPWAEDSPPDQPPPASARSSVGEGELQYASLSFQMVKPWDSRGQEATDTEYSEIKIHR
The next experiment deals with Trypanosoma cruzi. Kind of experiment: Trypanosoma cruzi phosphomannomutase and mannose-1-phosphate guanylyltransferase assay. The experiment is classed as functional. The settings on record: 10 µM.
The target of experiment [4] is T2, Arginase-2, mitochondrial (Homo sapiens) (UniProt P78540).
T2 sequence (whole entry): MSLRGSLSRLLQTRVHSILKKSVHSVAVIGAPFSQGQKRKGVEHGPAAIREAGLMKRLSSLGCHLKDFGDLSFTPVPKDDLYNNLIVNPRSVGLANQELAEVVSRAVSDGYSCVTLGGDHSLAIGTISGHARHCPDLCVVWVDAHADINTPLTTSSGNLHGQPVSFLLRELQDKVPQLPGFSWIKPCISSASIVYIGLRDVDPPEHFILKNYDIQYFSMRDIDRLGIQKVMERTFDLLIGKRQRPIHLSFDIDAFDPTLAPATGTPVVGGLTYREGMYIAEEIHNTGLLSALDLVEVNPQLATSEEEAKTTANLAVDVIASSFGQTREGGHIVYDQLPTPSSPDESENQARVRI
The experiment can be described thus: in vitro enzyme assay to detect the production of urea directly proportional to the activity of Arginase II. Further: in the data most compounds retested in dose-response had high values. Type of experiment: functional. The settings on record: 33.3 µM.

For experiment [5], the target named is T3, Proteasome subunit beta (Trypanosoma cruzi) (UniProt O96673).
T3 sequence (whole entry): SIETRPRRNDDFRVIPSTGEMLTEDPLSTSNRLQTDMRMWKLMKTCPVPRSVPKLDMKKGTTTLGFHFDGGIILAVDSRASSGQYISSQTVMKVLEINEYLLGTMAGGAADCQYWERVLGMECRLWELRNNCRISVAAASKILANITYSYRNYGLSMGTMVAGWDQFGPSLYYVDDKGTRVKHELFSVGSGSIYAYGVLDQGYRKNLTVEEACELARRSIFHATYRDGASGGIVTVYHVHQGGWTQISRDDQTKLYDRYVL
The experiment can be described thus: Trypanosoma cruzi proteasome chymotrypsin-like activity (TcProtChymo) assay. Further: in the data most compounds retested in dose-response had high values. The settings on record: 9.37 µM. Type of experiment: functional.

The species named for a further experiment is Homo sapiens. Kind of experiment: To identify inhibition of the IFN signalling (Jak-Stat) pathway via expression of an eGFP reporter gene under the control of an IFN-stimulated response element (ISRE) containing MxA promoter. Type of experiment: functional. The note with it: 30 µM.
Experiment [6] concerns the target T4, Tyrosyl-tRNA synthetase, putative (Trypanosoma cruzi (strain CL Brener)) (UniProt Q4DSP6).
T4 sequence (whole entry): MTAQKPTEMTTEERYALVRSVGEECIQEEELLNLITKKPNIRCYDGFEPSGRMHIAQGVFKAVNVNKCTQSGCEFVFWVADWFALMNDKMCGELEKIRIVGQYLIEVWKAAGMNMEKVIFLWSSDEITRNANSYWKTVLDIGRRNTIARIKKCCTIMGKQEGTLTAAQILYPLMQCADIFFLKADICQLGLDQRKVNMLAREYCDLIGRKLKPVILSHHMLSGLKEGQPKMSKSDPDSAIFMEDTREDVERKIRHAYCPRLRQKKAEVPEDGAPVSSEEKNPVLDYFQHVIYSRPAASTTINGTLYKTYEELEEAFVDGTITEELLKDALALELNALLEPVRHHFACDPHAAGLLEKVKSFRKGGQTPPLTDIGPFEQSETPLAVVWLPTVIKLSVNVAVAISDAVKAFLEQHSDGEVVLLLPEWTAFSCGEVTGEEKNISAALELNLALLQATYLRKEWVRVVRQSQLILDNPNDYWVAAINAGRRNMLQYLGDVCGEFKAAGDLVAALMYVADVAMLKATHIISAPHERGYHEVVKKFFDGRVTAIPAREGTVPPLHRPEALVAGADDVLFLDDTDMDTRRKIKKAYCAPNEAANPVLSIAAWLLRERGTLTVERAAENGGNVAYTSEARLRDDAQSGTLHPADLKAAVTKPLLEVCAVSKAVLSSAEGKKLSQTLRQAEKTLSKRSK
The experiment can be described thus: Trypanosoma cruzi tyrosyl tRNA synthetase (TcYRS) _High Tyrosine SOP. Further: in the data most compounds retested in dose-response had high values. The experiment is classed as functional. The settings on record: 30 µM.

Experiment [7] deals with T4, Tyrosyl-tRNA synthetase, putative (Trypanosoma cruzi (strain CL Brener)). The experiment can be described thus: Trypanosoma cruzi tyrosyl tRNA synthetase (TcYRS) SOP. Type of experiment: functional. The settings on record: 30 µM.
The target of experiment [8] is Chromo domain-containing protein 1 (Saccharomyces cerevisiae (strain ATCC 204508 / S288c) (Baker's yeast)) (UniProt P32657). The experiment can be described thus: ScCHD-1 Enzyme Inhibition Assay. Further: in the data most compounds retested in dose-response had high values. The experiment is classed as functional. The note with it: 30 µM.
Chromo domain-containing protein 1 (Saccharomyces cerevisiae (strain ATCC 204508 / S288c) (Baker's yeast)), sequence (P32657 whole entry, the tested form may be a part): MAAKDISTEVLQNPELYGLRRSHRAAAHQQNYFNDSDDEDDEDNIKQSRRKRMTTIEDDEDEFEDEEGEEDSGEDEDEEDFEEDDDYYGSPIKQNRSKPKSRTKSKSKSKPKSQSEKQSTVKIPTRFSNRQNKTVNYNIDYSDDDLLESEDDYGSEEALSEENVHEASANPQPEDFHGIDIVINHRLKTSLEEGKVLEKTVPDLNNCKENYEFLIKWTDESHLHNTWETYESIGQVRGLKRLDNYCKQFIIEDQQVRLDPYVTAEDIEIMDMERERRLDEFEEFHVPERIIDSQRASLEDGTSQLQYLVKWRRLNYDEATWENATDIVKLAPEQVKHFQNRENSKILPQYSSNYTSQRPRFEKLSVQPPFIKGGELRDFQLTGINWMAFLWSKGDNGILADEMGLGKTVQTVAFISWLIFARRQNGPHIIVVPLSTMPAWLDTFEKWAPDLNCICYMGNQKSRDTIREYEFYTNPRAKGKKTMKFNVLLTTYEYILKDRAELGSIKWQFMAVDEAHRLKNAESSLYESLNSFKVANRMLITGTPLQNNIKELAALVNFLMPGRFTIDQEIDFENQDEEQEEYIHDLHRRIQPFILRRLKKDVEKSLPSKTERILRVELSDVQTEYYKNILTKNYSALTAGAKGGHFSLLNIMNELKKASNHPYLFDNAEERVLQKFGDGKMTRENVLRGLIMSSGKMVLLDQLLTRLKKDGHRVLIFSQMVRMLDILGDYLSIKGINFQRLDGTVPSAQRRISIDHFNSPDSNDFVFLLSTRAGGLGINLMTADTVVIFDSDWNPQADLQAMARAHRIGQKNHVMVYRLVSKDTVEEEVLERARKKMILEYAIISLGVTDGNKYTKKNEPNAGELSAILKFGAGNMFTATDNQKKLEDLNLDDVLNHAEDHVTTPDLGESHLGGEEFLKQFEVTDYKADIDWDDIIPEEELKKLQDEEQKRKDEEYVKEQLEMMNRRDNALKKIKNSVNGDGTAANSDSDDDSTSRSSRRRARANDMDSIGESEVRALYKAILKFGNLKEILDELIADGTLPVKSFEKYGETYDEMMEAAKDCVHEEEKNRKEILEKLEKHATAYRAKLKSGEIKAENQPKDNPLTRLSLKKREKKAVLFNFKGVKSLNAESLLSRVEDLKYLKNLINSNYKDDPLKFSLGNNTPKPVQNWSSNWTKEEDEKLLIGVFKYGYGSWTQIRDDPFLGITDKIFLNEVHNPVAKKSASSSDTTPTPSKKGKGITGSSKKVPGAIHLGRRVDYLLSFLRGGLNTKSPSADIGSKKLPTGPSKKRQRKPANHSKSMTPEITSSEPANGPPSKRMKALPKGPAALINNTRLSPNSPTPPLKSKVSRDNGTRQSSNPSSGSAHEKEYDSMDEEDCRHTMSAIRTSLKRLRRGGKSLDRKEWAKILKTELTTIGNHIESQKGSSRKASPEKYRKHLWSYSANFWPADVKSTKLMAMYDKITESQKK

For part of these data: Results with a measured potency or affinity are listed apart.

Protein translocase subunit SecA (Escherichia coli (strain K12)), sequence (P10408 whole entry): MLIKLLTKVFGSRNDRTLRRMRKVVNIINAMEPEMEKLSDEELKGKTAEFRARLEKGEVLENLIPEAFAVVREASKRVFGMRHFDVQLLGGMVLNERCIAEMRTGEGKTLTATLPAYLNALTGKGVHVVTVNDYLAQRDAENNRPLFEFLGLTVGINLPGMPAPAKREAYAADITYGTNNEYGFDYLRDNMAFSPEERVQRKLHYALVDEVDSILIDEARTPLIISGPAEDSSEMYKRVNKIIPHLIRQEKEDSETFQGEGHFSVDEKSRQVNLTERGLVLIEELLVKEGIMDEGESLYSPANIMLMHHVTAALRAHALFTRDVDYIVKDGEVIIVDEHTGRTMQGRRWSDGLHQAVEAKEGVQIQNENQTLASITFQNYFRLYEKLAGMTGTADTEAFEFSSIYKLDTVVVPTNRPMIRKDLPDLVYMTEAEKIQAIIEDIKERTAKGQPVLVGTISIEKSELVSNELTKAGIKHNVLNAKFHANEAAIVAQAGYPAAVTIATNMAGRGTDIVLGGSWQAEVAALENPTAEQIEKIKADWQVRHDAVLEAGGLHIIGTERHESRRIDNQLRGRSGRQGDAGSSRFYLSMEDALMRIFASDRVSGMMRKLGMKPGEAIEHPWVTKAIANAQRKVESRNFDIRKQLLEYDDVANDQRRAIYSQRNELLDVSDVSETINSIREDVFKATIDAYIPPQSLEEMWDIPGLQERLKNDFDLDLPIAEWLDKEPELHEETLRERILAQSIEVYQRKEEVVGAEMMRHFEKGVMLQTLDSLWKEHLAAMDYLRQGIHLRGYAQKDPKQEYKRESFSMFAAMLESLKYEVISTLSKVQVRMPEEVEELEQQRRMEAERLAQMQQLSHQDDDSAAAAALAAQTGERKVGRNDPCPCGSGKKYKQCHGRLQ

As to `COCCNC(=O)c1cc(S(=O)(=O)N2CCCCC2)cs1`, the Percent Effect in experiment [1] was -1.54%; in [2], 0%; in experiment [3], -4.58%; in the experiment with Trypanosoma cruzi it was -1.07%; in experiment [4] it was 1.05%; in experiment [5], 14.6%. Moreover, the Percent Effect in the experiment filed under Homo sapiens worked out at 19.3%; in [6], 0.532%; in [7] it was 2.44%; in [8], 2.87%.
Regarding `Cn1cc(CN2CCCN(C(=O)c3cn4ccccc4n3)CC2)cn1`, the Percent Effect is -2.59% in experiment [1]; 25.6% in experiment [2]; -16.8% in [3]; 4.04% in the experiment on Trypanosoma cruzi; -0.41% in [4]; 20.1% in experiment [5]. Also, the Percent Effect was 13.6% in the experiment listed under Homo sapiens, 3.35% in experiment [6], 22.9% in experiment [7] and 15.2% in experiment [8].
With `O=S(=O)(CCCN1CCCC1Cn1cncn1)c1ccccc1` (stereo not given), the Percent Effect is 1.87% in [1]; 26% in [2]; -0.0999% in [3]; 1.49% in the experiment on Trypanosoma cruzi; -4.71% in [4]; 17.4% in experiment [5]. Further, the Percent Effect in the experiment filed under Homo sapiens is 2.97%; in [6] it was 9.8%; in experiment [7] it was 21.2%; in [8], -10.1%.
`CN(Cc1cn2ccccc2n1)C1CCCN(c2cccnn2)C1` (stereo not given): the Percent Effect was -0.768% in experiment [1]; 26% in [2]; -7.59% in experiment [3]; 0.187% in the experiment with Trypanosoma cruzi; -4.71% in [4]; 15.1% in experiment [5]. For the same compound, the Percent Effect in the experiment filed under Homo sapiens was -3.7%; in [6] it was 7.84%; in experiment [7], 18.8%; in experiment [8] it was -9.66%.
In the case of `CC(C)(C)c1nnc(CN2CCn3c(nnc3C3CC3)C2)o1`, the Percent Effect in experiment [1] is -1.7%; in [2] it was -2.67%; in experiment [3] it was 0.00454%; in the experiment with Trypanosoma cruzi, -2.21%; in experiment [4], 0.444%; in experiment [5], 3.14%. The Percent Effect in the experiment listed under Homo sapiens was 13.2%; in experiment [6] it was 0.526%; in [7], 2.56%; in experiment [8], 9.52%.
On to `COC1CC2(CCN(Cc3ccc4c(c3)OCO4)CC2)C1`, for which the Percent Effect is -2.7% in experiment [1]; 24.7% in experiment [2]; -4% in experiment [3]; -2.63% in the experiment with Trypanosoma cruzi; 1.83% in experiment [4]; 10% in [5]. Moreover, the Percent Effect in the experiment filed under Homo sapiens was -11.4%; in [6] it was 6.76%; in experiment [7], 12.5%; in [8], -8.26%.
As for `CCOc1cc(CNC(=O)N2CCC(Cc3cnn(C)c3)C2)ccn1` (stereo not given), the Percent Effect was -2.64% in experiment [1]; -2.56% in experiment [2]; 1.57% in experiment [3]; 9.11% in the experiment with Trypanosoma cruzi; 0.82% in experiment [4]; 2.13% in experiment [5]. Moreover, the Percent Effect was 4.43% in the experiment filed under Homo sapiens, 3.35% in experiment [6], 6.02% in experiment [7] and -0.605% in experiment [8].
Consider `c1cc(CN2Cc3nnn(CC4CC4)c3C(COCC3CC3)C2)co1` (stereo not given), for which the Percent Effect in experiment [1] is -5.88%; in experiment [2], 3.9%; in [3], 10.3%; with Trypanosoma cruzi, 9.83%; in [4] it was -8.1%; in [5], 9.62%. Also, the Percent Effect in the experiment filed under Homo sapiens was -0.188%; in experiment [6], 3.68%; in [7], 12.8%; in experiment [8] it was 2.41%.
On to `Cc1cc(C2CCCN2Cc2ccn(C)c(=O)c2)no1` (stereo not given), for which the Percent Effect in experiment [1] is -3.32%; in [2], -10.3%; in [3], 3.98%; with Trypanosoma cruzi, 9.11%; in [4], 1.64%; in [5] it was 8.45%. Besides, the Percent Effect in the experiment filed under Homo sapiens was 4.2%; in experiment [6], 3.35%; in experiment [7], 8.43%; in [8], -0.427%.
As for `CC(C)CN1CCC2(CCN(C(=O)c3ccc(F)cc3)CC2)C1=O`, the Percent Effect in experiment [1] was -1.91%; in [2], 19.5%; in experiment [3], 0.691%; in the experiment on Trypanosoma cruzi it was 1.5%; in experiment [4], 0%; in experiment [5] it was 6.27%. Moreover, the Percent Effect in the experiment filed under Homo sapiens was -20.9%; in experiment [6], 11.6%; in [7], 22.5%; in experiment [8], -8.66%.
Turning to `CC(C)CN1C[C@@H]2CN(C(=O)[C@H]3CCCO3)C[C@@H]2C1=O`, the Percent Effect is -2.4% in [1]; 16.9% in experiment [2]; -1.93% in [3]; -7.13% with Trypanosoma cruzi; 3.65% in experiment [4]; 5.06% in experiment [5]. The Percent Effect is 7.85% in the experiment listed under Homo sapiens, -5.8% in [6], 12.5% in experiment [7] and -5.7% in [8].
As for `Cc1nc(C(=O)N2CCc3c(nc(-c4ccncc4)[nH]c3=O)C2)cs1`, the Percent Effect in experiment [1] is -4.53%; in [2] it was 0%; in experiment [3] it was 1.7%; with Trypanosoma cruzi it was -2.62%; in [4], 3.85%; in experiment [5], 11.6%. In addition, the Percent Effect was 5.04% in the experiment filed under Homo sapiens, 5.85% in experiment [6], 9.76% in experiment [7] and -3.73% in [8].
